# Measurements as given in PubChem BioAssay.
# Active and inactive are the calls of the source.
# Experiments:
# Albumin (Bos taurus) = Albumin (Bos taurus) (UniProt P02769); assay: compounds binding labelled BSA control protein – biochemical, small-molecule microarray, Alexa647 label, 635/667 nm fluorescence, artefact control for SMM control protein annotation, profiling panel (AID 1118); settings: BSA-A647 binding, fluorescence 635 nm, higher = more signal;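 note: score merges 667 nm emission intensity and signal-to-noise per printed compound spot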
# [1] = probe aXIP binding to arrayed compounds – biochemical, NeuroSMM set, 635/667 nm fluorescence, primary screen (AID 1119); settings: small-molecule microarray, higher = more signal, called active from +8 up or from −8 down;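 note: probe is the protein aXip251-270 applied at 1 µg/mL to compound-printed slides; binding of probe to printed compounds measured as 667 nm fluorescence plus signal to noise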
# [2] = probe aNOTCH3 binding on compound microarray – biochemical, small-molecule microarray, 635/667 nm fluorescence, primary screen (AID 1120); settings: higher = more signal;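 note: probe is a biotin-tagged antibody raised against NOTCH3 rather than NOTCH3 protein; score merges spot fluorescence near 667 nm with spot signal to noise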
# [3] = probe aNOTCH2 binding on compound microarray – biochemical, small-molecule microarray, 635/667 nm fluorescence, primary screen (AID 1121); settings: higher = more signal;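 note: score merges feature fluorescence read at 667 nm with its signal to noise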
# [4] = target: Carbonic anhydrase 2 (Homo sapiens) (UniProt P00918); assay: compounds binding carbonic anhydrase 2 – biochemical, small-molecule microarray, Alexa647-labelled CAII, profiling panel (AID 1122); settings: CAII-A647 binding fluorescence, higher = more signal
# [5] = COS7 lysate on small-molecule microarray, probe aHis, 635 nm (AID 1123); settings: COS7 cell lysate, fluorescence, higher = more signal;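 note: z-score combines 667nm fluorescence intensity with signal-to-noise per printed compound spot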
# [6] = probe aLAP1 signal on lysate-treated microarray – cell lysate, small-molecule microarray, COS7 lysate, primary screen (AID 1124); settings: probe aLAP1, fluorescence, higher = more signal;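 note: lysate comes from COS7 cells expressing LAP1 and is applied at 0.3 µg/mL; score merges spot fluorescence near 667 nm with signal-to-noise over triplicate slides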
# Sam68 (KHDRBS1) = assay: compounds binding KHDRBS1 protein – biochemical, small-molecule microarray, 635 nm fluorescence, primary screen (AID 1125); settings: higher = more signal;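 note: score merges 667 nm channel intensity with signal to noise over triplicate slides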
# [7] = tested on: Chordin-like protein 2 (CHRDL2); assay: compounds binding chordin-like 2 – biochemical, small-molecule microarray, 635 nm fluorescence, primary screen (AID 1126); settings: fluorescence 635 nm, higher = more signal;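 note: printed compound slides probed with Chrdl2 protein at 4 µg/mL for 1 h at 4 C; score merges 667 nm emission intensity with signal to noise over three replicate slides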
# [8] = target: Concanavalin-A (Canavalia ensiformis) (UniProt P02866); assay: compounds binding concanavalin A lectin – biochemical, small-molecule microarray, Alexa647 label, 635 nm, artefact control for SMM control protein annotation, primary screen (AID 1127); settings: ConA-A647 binding fluorescence, higher = more signal;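 note: z combines 667 nm emission intensity with signal-to-noise across three replicate slides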
# Sequence of Concanavalin-A (Canavalia ensiformis) (P02866 whole entry, looked up): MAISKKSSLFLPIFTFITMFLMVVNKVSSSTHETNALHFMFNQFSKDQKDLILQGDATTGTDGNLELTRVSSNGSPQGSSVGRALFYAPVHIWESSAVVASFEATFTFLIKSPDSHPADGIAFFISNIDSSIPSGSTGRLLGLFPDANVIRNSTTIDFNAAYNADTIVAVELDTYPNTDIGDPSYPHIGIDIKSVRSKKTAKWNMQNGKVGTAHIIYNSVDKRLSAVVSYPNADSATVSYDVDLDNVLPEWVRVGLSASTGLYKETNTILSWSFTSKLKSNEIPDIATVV
# Sequence of Albumin (Bos taurus) (P02769 whole entry, looked up): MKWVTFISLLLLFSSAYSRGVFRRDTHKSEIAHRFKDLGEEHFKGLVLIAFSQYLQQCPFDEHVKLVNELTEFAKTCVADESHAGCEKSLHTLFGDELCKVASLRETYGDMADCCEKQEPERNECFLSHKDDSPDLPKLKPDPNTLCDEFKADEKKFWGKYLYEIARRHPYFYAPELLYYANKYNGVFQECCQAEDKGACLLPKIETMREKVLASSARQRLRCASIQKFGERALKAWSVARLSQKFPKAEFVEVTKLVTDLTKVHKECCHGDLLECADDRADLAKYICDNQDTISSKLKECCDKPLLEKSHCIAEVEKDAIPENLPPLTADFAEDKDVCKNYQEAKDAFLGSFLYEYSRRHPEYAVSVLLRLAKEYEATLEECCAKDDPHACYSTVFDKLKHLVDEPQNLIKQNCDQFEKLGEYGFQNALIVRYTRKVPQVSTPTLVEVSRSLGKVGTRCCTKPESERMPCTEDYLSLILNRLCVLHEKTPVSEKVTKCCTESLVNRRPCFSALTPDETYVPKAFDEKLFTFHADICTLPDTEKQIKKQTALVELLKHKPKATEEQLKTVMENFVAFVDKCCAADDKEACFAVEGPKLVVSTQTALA
SMILES,composite z-score (Albumin (Bos taurus)),composite Z-score [1],composite z-score [2],composite z-score [3],composite z-score [4],composite z-score [5],composite z-score [6],composite z-score (Sam68 (KHDRBS1)),composite z-score [7],composite z-score [8]
CCCCC(CC)C(O)C1C=CC2C(=O)N(C)C(=O)C2N1Nc1ccccc1 (stereo not given),0.928,0.576 (inactive),0.0934,-0.0804,0.655,1.99,0.245,1.31,-0.113,0.586
NC(=O)[C@H]1[C@@H]2C(=O)O[C@@H](c3ccccc3)[C@@H](c3ccccc3)N2[C@@H](c2ccc(OCCO)cc2)[C@]12C(=O)Nc1ccc(C#CCCO)cc12,0.586,0.988 (inactive),0.0203,0.0252,0.537,1.26,0.204,1.16,0.0273,1.07
C=CC[C@H](OC(=O)Nc1ccc(SC)cc1)c1ccc(O)c2ccccc12,0.923,-0.285 (inactive),0.152,-0.107,0.634,1.72,0.368,1.29,0.975,1.16
NC(=O)NCC#Cc1ccc2c(c1)[C@]1(C(=O)N2)[C@H](C(=O)N2CCN(c3ncccn3)CC2)[C@H]2C(=O)O[C@H](c3ccccc3)[C@H](c3ccccc3)N2[C@@H]1c1ccc(O)cc1,0.151,0.953 (inactive),0.856,-0.0149,0.304,0.817,0.102,1.2,0.864,0.721
COc1ccc([C@H]2OC[C@@H]3C[C@H](Cc4ccccc4)C(=O)N32)cc1,-0.0141,-0.397 (inactive),0.03,-0.101,-0.0065,0.0949,-0.0729,0.0535,0.0962,0.512
O=C1C2C=CC(C(O)c3ccco3)N(Nc3ccccc3F)C2C(=O)N1c1ccccc1 (stereo not given),0.963,1.49 (inactive),0.101,-0.104,-0.0101,1.85,0.433,0.309,-0.238,0.403
COc1ccc(C#Cc2ccc3c(c2)[C@]2(C(=O)N3)[C@H](C(=O)O)[C@H]3C(=O)O[C@H](c4ccccc4)[C@H](c4ccccc4)N3[C@@H]2c2ccc(O)cc2)cc1,0.314,-0.118 (inactive),-0.243,-0.0664,0.659,1.15,0.577,0.285,-0.844,-0.425
O=C(C1N=C(c2ccc(OCCCO)cc2)N(c2ccccc2)O1)N1CCCCC1 (stereo not given),0.909,1.91 (inactive),0.304,0.116,0.718,2.31,0.936,1.29,0.165,1.2
COC(=O)[C@@]1(Cc2ccc(F)cc2)[C@H]2c3cc(C(=O)N(C)C)n(CCc4ccc(OC)c(Br)c4)c3C[C@H]2CN1C(=O)c1ccccc1,0.939,0.562 (inactive),0.613,0.363,0.487,1.44,0.0915,-0.111,-0.66,0.793
C[C@@H]1NC(=O)[C@@H](Cc2ccccc2)NC(=O)[C@@]23C(=O)N[C@@H](Cc4ccccc4)C2[C@H](C)[C@@]2(C)O[C@H]2C3/C=C/C/C=C\CNC1=O (stereo not given in full),0.324,-0.888 (inactive),-0.277,-0.125,0.493,1.05,0.074,0.126,-0.153,-0.447
COc1cccc(C)c1NC(=O)O[C@H]1[C@H](OC(=O)Nc2ccccc2-c2ccccc2)[C@H](OC(=O)Nc2ccccc2-c2ccccc2)[C@@H](OC)O[C@@H]1CO,0.816,0.497 (inactive),0.233,0.0149,0.434,0.947,0.429,1.29,0.494,1.15
O=C(NCc1ccc(F)cc1)[C@H]1C[C@H]2C(=O)NCC(=O)N2[C@H]1c1ccc(O)cc1,-0.447,0.534 (inactive),0.0066,-0.084,0.694,1.43,0.112,1.07,0.491,0.8
COc1ccc([Si](C)(C)[C@H]2[C@H](CC(=O)N(CCO)Cc3ccccc3)O[C@@]3(C(=O)N(C)c4c(Br)cc(C)cc43)[C@@H]2C)cc1,0.509,-0.324 (inactive),-0.0072,-0.179,0.731,1.07,0.0123,0.995,1.27,0.652
CCOC(=O)C[C@H]1[C@H](OC(=O)c2ccc(C(=O)c3ccccc3)cc2)[C@@H](NC(=O)c2ccc3ccccc3n2)c2cc(OCCCO)ccc2N1C(=O)Cc1ccc(OC)cc1,0.567,-0.201 (inactive),0.0779,-0.153,-0.175,0.759,-0.263,0.627,-0.384,0.93
CCCCNC(=O)c1ccc(C#CC(C)(C)C)c(OC(C)=O)c1,0.691,0.0956 (inactive),0.0744,-0.181,0.728,-0.0302,-0.0555,1.02,0.641,0.744
CC(CO)N1C(=O)[C@]2(C)C3C(=O)OCCC/C=C\[C@H]3OC23C=CCN(c2ccc(Cl)cc2)C(=O)[C@@H]13 (stereo not given in full),0.739,-0.462 (inactive),-0.186,-0.14,0.867,-0.354,0.644,-1.61,0.217,-0.474
COc1cc2c(cc1O)C(c1ccc(CN3CCCC3)cc1)N(Cc1cc3c(cc1Br)OCO3)CC2 (stereo not given),0.905,0.0698 (inactive),-0.0089,-0.102,0.891,0.796,0.119,-0.521,-0.0867,0.655
